Max response, Potency and outcome data for six compounds are collected here from PubChem BioAssay (NCATS).

Results filed as inconclusive are left out. A number with no mark means an inactive call. Active and inactive are the calls of the source. The call rests on the fitted dose curve; in most records, active means well fitted inhibition curve with a large enough effect; inconclusive means small, poorly fitted or top-dose-only effect; inactive means flat fitted curve, though single readings scatter.

Assay in all cases: Cytotoxic Profiling of Annotated Libraries Using Quantitative High-Throughput Screening (AID 1296008); further: nearly all actives have a fitted effect of over 60% in size
Conditions in all cases: Five cell lines viability, CellTiter-Glo ATP luminescence, 48-72 h; max response: hits give low values

One experiment has as its system CRL-7250. Summed up: (§1)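 Compounds were pin-transferred onto cells and incubated 48 or 72 hr at 37 degree Celsius, 95% humidity. CellTiter-Glo was added, plates sat 10 min at room temperature, then ATP-coupled luminescence was imaged as the viability read-out.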
Another experiment relates to HEK293. Summed up: as §1
The next experiment concerns HaCat. Summed up: as §1
The next experiment concerns KB-3-1. Summed up: as §1
A further experiment deals with NIH3T3. A digest of the protocol:
as §1
On the % scale 0 is the no-effect control and ±100 the full control effect; potency means the concentration at half of the fitted maximal effect.

In the case of `C[C@@H]1CC[C@@]2(OC1)O[C@H]1C[C@H]3[C@@H]4CC=C5C[C@@H](O)CC[C@]5(C)[C@H]4CC[C@]3(C)[C@H]1[C@@H]2C`, the max response with CRL-7250 is 3.2%; with HEK293, -1.54%; with HaCat, 4.49%; in the experiment with KB-3-1 it was -3.17%; in the experiment with NIH3T3, -1.68%.

`COc1cc(N2CCOCC2)ccc1Nc1ncc(Cl)c(Nc2ccccc2NS(C)(=O)=O)n1`: the max response in the experiment on CRL-7250 is -96.5%. In addition, the Potency is 1.84 µM (active) with HEK293, 4.61 µM (active) in the experiment with HaCat, 2.31 µM (active) with KB-3-1 and 6.51 µM (active) with NIH3T3.

`C=C(C)C1Cc2cc(C(=O)OC3OC(CO)C(O)C(O)C3O)ccc2O1` (stereo not given): the max response is -9% with CRL-7250; -15% with HEK293; -9.03% in the experiment on HaCat; 0.614% in the experiment with KB-3-1; -5.26% in the experiment with NIH3T3.

For `C=C(C(=O)O)C1CCC2(C)CCC(O)C(C)(O)C2C1` (stereo not given), the max response in the experiment on CRL-7250 was -18%; with HEK293 it was -0.305%; in the experiment with HaCat it was -8.51%; with KB-3-1 it was 1.37%; in the experiment with NIH3T3 it was -18.2%.

Take `C[C@@H]1O[C@@H](O[C@@H]2CO[C@@H](O[C@H]3CC[C@@]4(C)C(CC[C@]5(C)C4CC=C4[C@@H]6CC(C)(C)CC[C@]6(C(=O)O[C@@H]6O[C@H](CO)[C@@H](O)[C@H](O)[C@H]6O)CC[C@]45C)[C@]3(C)CO)[C@H](O)[C@H]2O[C@@H]2O[C@H](CO)[C@@H](O)[C@H](O)[C@H]2O)[C@H](O)[C@H](O)[C@H]1O` (stereo not given in full): the max response in the experiment with CRL-7250 is -2.09%; with HEK293 it was 1.34%; in the experiment on HaCat it was -0.513%; in the experiment on NIH3T3 it was 2.94%. For the same compound, the result in the experiment with KB-3-1 was inactive.

With `CC(=O)O[C@H]1CC[C@H](C)[C@@]2(C)[C@H](OC(C)=O)c3c(C)coc3C(=O)[C@H]12`, the max response was -18.1% in the experiment with CRL-7250; -27.7% in the experiment on HEK293; 2.83% with HaCat; 6.49% in the experiment with KB-3-1; -5.72% in the experiment on NIH3T3.
